Here are results for 7 molecules from PubChem BioAssay (NCI).

The structures appear in SMILES notation. The panel holds about 83,000 compounds, 20% with a hit somewhere; the sample as a whole holds those more often.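 In brief: 96-well plates, 48 h treatment, single concentration, percent growth endpoint.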 Values without a mark were called inactive. Activity calls are given as the source filed them. The calls were made as follows: active = growth percent below 10; inactive = the rest.

Among the test systems are NCI-H23 lung; NCI-H226 lung; NCI-H322M lung; HOP-62 NSCLC; NCI-H460 lung; HOP-92 NSCLC; NCI-H522 lung; A549/ATCC NSCLC; 786-0 renal; COLO 205 colon; DU-145 prostate; K-562 leukemia; MALME-3M melanoma; MDA-MB-231 breast; RXF 393 renal; SF-268 CNS; SF-295 CNS; SF-539 CNS; UACC-257 melanoma; M14 melanoma.
Experiment in all cases: NCI-60 one-dose screen, 48 h (100 = growth as untreated, 0 = no growth, -100 = all killed)
Holding throughout (details): 10 µM unless noted

With `CC(C)(C)c1cc(C(=O)Nc2cc3ccccc3cc2C(=O)NCCN)cc(C(C)(C)C)c1`, the growth in the assay on NCI-H23 lung is -52.4% (active); with NCI-H226 lung, -51.9% (active); in the assay with NCI-H322M lung, -78.3% (active); in the assay on HOP-62 NSCLC it was -80.8% (active); with NCI-H460 lung, -70.4% (active); in the assay on HOP-92 NSCLC it was -70.3% (active). Also, the growth in the assay on NCI-H522 lung was -47.3% (active); in the assay with A549/ATCC NSCLC, -60.7% (active); with 786-0 renal it was -92% (active); with COLO 205 colon it was -80.9% (active); in the assay with DU-145 prostate it was -96.9% (active); in the assay with K-562 leukemia, -76.9% (active). The growth in the assay on MALME-3M melanoma is -38.1% (active); with MDA-MB-231 breast, -79.9% (active); with RXF 393 renal, -90.4% (active); with SF-268 CNS it was -80.7% (active); with SF-295 CNS it was -85.5% (active); in the assay on SF-539 CNS, -68.8% (active). Moreover, the values for the growth with UACC-257 melanoma and with M14 melanoma were -36.1% (active) and -81.2% (active), respectively.
As for `C[n+]1c(-c2ccccc2)c2cc(N)ccc2c2ccccc21`, the growth in the assay on NCI-H23 lung is 27.5%; in the assay with NCI-H226 lung, 26.3%; in the assay with NCI-H322M lung, 70.8%; in the assay on HOP-62 NSCLC, 63.8%; in the assay with NCI-H460 lung, 28.4%; with HOP-92 NSCLC, 54.5%. Besides, the growth is -5.84% (active) with NCI-H522 lung; 44.4% in the assay with A549/ATCC NSCLC; 55.3% with 786-0 renal; 16.7% in the assay on COLO 205 colon; 43.8% in the assay on DU-145 prostate; 33.4% in the assay with K-562 leukemia. Besides, the growth is -19.5% (active) with MALME-3M melanoma; 70.8% in the assay on MDA-MB-231 breast; 58.9% in the assay with RXF 393 renal; -6.88% (active) in the assay with SF-268 CNS; 75.6% in the assay with SF-295 CNS; 28.5% in the assay on SF-539 CNS. The growth is 8.1% (active) in the assay with UACC-257 melanoma and 74.3% in the assay with M14 melanoma.
For the molecule `COc1ncc(-c2ccc3nc(N)n(-c4ccccc4C(F)(F)F)c(=O)c3c2)cc1S(=O)(=O)Nc1ccc(F)cc1F`, the growth is 30.6% in the assay with NCI-H23 lung; 88.9% in the assay with NCI-H226 lung; -11.6% (active) in the assay with NCI-H322M lung; 82.4% in the assay with HOP-62 NSCLC; 28.1% in the assay with NCI-H460 lung; 25.3% in the assay with HOP-92 NSCLC. Also, the growth in the assay with NCI-H522 lung was 46.8%; with A549/ATCC NSCLC, 29%; with 786-0 renal, 33.7%; in the assay on COLO 205 colon, -66.2% (active); with DU-145 prostate, 32.3%; in the assay with K-562 leukemia, 61.5%. Besides, the growth with MALME-3M melanoma was 76.2%; in the assay on MDA-MB-231 breast, -11% (active); in the assay with RXF 393 renal it was 10.6%; with SF-268 CNS, 46.1%; in the assay on SF-295 CNS, 33.4%; with SF-539 CNS it was 6.32% (active). For the same molecule, the growth in the assay with UACC-257 melanoma was 82.5%; with M14 melanoma it was 8.91% (active).
As to `O=C1CC(C(F)(F)F)Cc2nc3ccc(Br)cc3cc21` (stereo not given), the growth with NCI-H23 lung was 83.3%; in the assay on NCI-H226 lung it was 87.6%; with NCI-H322M lung, 78.2%; in the assay on HOP-62 NSCLC it was 87.1%; with NCI-H460 lung, 87.8%; with HOP-92 NSCLC it was 85.8%. Moreover, the growth in the assay on NCI-H522 lung is 84.8%; with A549/ATCC NSCLC it was 91.8%; in the assay on 786-0 renal, 96.4%; in the assay with COLO 205 colon it was 100%; in the assay on DU-145 prostate, 102%; in the assay on K-562 leukemia, 79.1%. The growth in the assay on MALME-3M melanoma was 84.1%; in the assay with MDA-MB-231 breast, 82.4%; in the assay on RXF 393 renal, 91.1%; in the assay with SF-268 CNS, 88.4%; in the assay with SF-295 CNS it was 90.2%; in the assay with SF-539 CNS, 93.9%. Further, the growth in the assay on UACC-257 melanoma is 106%; in the assay with M14 melanoma, 90.7%.
Take `CC1(C)OC2[C@@H](CNC(=O)NC(=O)NC(=O)CI)O[C@@H](n3cnc4c(NC(=O)Nc5ccccc5)ncnc43)[C@H]2O1` (stereo not given in full): the growth was 57.7% with NCI-H23 lung; 97.1% with NCI-H226 lung; 103% in the assay with NCI-H322M lung; 78% in the assay on HOP-62 NSCLC; 93.1% in the assay with NCI-H460 lung; -63.2% (active) with HOP-92 NSCLC. Moreover, the growth in the assay with NCI-H522 lung was -76% (active); in the assay with A549/ATCC NSCLC, 94.9%; in the assay with 786-0 renal, -77.9% (active); in the assay with COLO 205 colon, 51.7%; in the assay with DU-145 prostate, 105%; in the assay with K-562 leukemia, 4.48% (active). In addition, the growth with MALME-3M melanoma is -61.1% (active); in the assay with MDA-MB-231 breast, 58.4%; in the assay with RXF 393 renal, 54.9%; in the assay on SF-268 CNS, 73.4%; with SF-295 CNS, 84.6%; in the assay with SF-539 CNS it was 27.2%. Further, the growth with UACC-257 melanoma was 94.7%; in the assay with M14 melanoma, 69.4%.
Consider `Cc1ccc(S(=O)(=O)Oc2ccc([N+](=O)[O-])cc2[N+](=O)[O-])cc1`, for which the growth in the assay on NCI-H23 lung is 97%; in the assay on NCI-H226 lung, 68.9%; in the assay on NCI-H322M lung, 122%; with HOP-62 NSCLC, 115%; with NCI-H460 lung, 110%; with HOP-92 NSCLC, 65.3%. Also, the growth with NCI-H522 lung is 18.3%; in the assay with A549/ATCC NSCLC, 104%; in the assay on 786-0 renal, 47.7%; with COLO 205 colon it was 85.8%; with DU-145 prostate it was 116%; in the assay with K-562 leukemia it was 29%. Further, the growth in the assay on MALME-3M melanoma was 63.6%; in the assay with MDA-MB-231 breast it was 94.3%; with RXF 393 renal, 111%; in the assay on SF-268 CNS, 96.5%; in the assay with SF-295 CNS, 108%; in the assay on SF-539 CNS it was 93.6%. Moreover, the growth in the assay with UACC-257 melanoma was 86.2%; with M14 melanoma it was -8.49% (active).
As for `O=C(C[n+]1ccn(CC(OCc2ccc(Cl)cc2Cl)c2ccc(Cl)cc2Cl)c1)c1ccc(F)cc1` (stereo not given), the growth was -87.8% (active) with NCI-H23 lung; -76.4% (active) in the assay with NCI-H226 lung; -89.3% (active) with NCI-H322M lung; -91.3% (active) with HOP-62 NSCLC; -86.1% (active) with NCI-H460 lung; -87.5% (active) with HOP-92 NSCLC. Further, the growth is -82.2% (active) in the assay on NCI-H522 lung; 29.9% in the assay on A549/ATCC NSCLC; -94.3% (active) in the assay with 786-0 renal; -84.8% (active) in the assay on COLO 205 colon; -93.1% (active) in the assay on DU-145 prostate; -17.2% (active) with K-562 leukemia. Besides, the growth was -84.8% (active) in the assay with MALME-3M melanoma; -96.7% (active) with MDA-MB-231 breast; -94.2% (active) in the assay on RXF 393 renal; -93.3% (active) in the assay on SF-268 CNS; -90.2% (active) in the assay with SF-295 CNS; -91.9% (active) with SF-539 CNS. For the same molecule, the growth in the assay with UACC-257 melanoma was -89.6% (active); in the assay with M14 melanoma, -97.3% (active).
